Results reported in PMC7862700, “An all-to-all approach to the identification of sequence-specific readers for epigenetic DNA modifications on cytosine”.

What was measured:
Test in all cases: DAPPL (digital affinity profiling via proximity ligation, sequencing); 10 mM Tris-HCl pH 7.5, 50 mM NaCl, 1 mM DTT, 4% glycerol, room temperature, 30 min; GST-TFs on glutathione beads, 16-mer random dsDNA library, 0.1% formaldehyde crosslink after washing; high values mean tight binding
Settings in all cases: protein: recombinant; tags: N-terminal GST; dsDNA, one strand shown
FLI1 = target: T1, FLI1 (Homo sapiens, UniProt Q01543 1-452)
T1 sequence: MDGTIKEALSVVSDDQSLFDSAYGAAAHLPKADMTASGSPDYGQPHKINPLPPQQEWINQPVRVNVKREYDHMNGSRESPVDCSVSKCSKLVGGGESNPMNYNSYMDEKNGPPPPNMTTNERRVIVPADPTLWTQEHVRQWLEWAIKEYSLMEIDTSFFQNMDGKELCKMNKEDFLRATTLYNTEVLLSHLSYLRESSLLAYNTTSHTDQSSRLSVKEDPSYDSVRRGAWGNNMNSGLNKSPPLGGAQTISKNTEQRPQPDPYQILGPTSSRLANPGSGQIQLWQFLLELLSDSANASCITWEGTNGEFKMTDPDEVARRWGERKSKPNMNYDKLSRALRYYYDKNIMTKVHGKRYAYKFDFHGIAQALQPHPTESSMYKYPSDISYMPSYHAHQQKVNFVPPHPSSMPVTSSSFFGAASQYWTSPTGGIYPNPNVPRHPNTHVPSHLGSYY
Summary of the method: (§1)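 Binding signal is given per hexamer as its read frequency for a factor divided by its frequency in the tag-only sample. GST-fused human transcription factors were expressed in yeast, captured on glutathione beads, barcoded with DNA and pooled with that sample, then incubated with 200 nmole of a 16-mer random double-stranded DNA library in Tris/NaCl/DTT/glycerol buffer for 30 min at room temperature. The pools were then washed, crosslinked, proximity-ligated, amplified by PCR and sequenced on an Illumina NextSeq500.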

ERG = target: T2, ERG (Homo sapiens, UniProt P11308 1-479)
T2 sequence: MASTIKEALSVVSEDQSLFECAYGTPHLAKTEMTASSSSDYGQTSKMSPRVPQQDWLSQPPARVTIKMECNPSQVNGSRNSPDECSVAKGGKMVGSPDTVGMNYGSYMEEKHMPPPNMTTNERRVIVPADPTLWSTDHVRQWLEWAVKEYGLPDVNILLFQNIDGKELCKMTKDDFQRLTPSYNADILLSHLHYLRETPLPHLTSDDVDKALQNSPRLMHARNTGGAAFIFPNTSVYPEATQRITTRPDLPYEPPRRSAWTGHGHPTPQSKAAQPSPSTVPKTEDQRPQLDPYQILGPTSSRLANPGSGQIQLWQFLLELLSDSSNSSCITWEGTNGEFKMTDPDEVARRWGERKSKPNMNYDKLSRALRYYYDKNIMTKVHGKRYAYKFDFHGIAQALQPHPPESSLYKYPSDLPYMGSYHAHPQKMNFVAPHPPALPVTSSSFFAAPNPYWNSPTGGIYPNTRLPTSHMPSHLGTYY
Summary of the method: as §1

ELF1 = ELF1 (Homo sapiens, UniProt P32519 1-619)
Summary of the method: as §1

EHF = target: T3, EHF (Homo sapiens, UniProt Q9NZC4 1-300)
T3 sequence: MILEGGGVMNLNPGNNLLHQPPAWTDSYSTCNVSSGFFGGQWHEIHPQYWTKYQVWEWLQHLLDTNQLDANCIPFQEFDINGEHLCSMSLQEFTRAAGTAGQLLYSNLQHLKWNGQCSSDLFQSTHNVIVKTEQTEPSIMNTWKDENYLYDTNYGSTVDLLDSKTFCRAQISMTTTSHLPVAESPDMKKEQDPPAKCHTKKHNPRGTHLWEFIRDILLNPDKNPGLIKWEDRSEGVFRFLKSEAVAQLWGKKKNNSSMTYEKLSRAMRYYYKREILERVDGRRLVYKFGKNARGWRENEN
Summary of the method: as §1

SPIB = SPIB (Homo sapiens, UniProt Q01892 1-262)
Summary of the method: as §1

ETV5 = ETV5 (Homo sapiens, UniProt P41161 1-510)
Summary of the method: as §1

SPIC = target: T4, SPIC (Homo sapiens, UniProt Q8N5J4 1-248)
T4 sequence: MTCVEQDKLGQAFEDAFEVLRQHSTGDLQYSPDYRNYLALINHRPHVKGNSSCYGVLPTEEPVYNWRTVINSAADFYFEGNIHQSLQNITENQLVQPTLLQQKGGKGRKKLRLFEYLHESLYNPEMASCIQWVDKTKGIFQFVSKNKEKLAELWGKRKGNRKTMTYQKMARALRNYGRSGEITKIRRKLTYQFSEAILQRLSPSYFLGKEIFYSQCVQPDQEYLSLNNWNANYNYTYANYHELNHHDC
Summary of the method: as §1

ELF4 = ELF4 (Homo sapiens, UniProt Q99607 1-663)
Summary of the method: as §1

ETV1 = ETV1 (Homo sapiens, UniProt P50549 1-477)
Summary of the method: as §1

ERF = target: T5, ERF (Homo sapiens, UniProt P50548 1-548)
T5 sequence: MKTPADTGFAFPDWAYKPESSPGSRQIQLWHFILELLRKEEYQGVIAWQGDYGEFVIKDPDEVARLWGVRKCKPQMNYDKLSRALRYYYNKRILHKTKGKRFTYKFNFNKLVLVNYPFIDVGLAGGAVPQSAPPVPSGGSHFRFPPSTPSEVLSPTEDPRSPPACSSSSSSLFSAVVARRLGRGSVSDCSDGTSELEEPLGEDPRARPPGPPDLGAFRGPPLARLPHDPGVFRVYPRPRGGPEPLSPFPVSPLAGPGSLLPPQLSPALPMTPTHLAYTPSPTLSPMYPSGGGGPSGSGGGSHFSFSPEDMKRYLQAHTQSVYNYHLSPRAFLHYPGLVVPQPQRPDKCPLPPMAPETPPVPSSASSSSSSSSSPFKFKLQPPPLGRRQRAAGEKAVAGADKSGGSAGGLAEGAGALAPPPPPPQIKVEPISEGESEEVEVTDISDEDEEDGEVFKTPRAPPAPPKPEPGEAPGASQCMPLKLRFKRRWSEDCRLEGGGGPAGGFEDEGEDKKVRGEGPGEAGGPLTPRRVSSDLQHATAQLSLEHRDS
Summary of the method: as §1

ETV3L = target: T6, ETV3L (Homo sapiens, UniProt Q6ZN32 1-361)
T6 sequence: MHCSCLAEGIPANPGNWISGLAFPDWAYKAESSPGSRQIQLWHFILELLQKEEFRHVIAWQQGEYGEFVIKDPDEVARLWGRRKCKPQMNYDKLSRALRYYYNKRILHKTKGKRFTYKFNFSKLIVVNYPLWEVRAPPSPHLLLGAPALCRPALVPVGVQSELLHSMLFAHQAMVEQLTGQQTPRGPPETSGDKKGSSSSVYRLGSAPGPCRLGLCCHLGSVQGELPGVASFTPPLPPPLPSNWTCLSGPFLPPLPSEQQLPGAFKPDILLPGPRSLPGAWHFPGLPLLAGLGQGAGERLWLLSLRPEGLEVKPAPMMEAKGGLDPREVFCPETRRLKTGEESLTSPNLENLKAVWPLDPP
Summary of the method: as §1

ELF5 = target: T7, ELF5 (Homo sapiens, UniProt Q9UKW6-2 1-255)
T7 sequence: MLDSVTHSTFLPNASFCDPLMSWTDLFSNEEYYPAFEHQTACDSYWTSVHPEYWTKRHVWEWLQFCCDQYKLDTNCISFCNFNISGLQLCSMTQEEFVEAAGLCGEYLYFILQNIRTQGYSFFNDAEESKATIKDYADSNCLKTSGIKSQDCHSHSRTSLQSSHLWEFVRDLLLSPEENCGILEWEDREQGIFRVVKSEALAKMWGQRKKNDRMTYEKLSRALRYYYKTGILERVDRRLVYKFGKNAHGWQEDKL
Summary of the method: as §1

ETV3 = target: T8, ETV3 (Homo sapiens, UniProt P41162-2 1-143)
T8 sequence: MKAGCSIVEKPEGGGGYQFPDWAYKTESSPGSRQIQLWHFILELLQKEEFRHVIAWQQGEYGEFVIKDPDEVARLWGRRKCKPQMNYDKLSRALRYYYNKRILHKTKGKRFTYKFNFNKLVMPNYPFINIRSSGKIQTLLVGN
Summary of the method: as §1

ETV6 = ETV6 (Homo sapiens, UniProt P41212 1-452)
Summary of the method: as §1

ELK1 = target: T9, ELK1 (Homo sapiens, UniProt P19419 1-428)
T9 sequence: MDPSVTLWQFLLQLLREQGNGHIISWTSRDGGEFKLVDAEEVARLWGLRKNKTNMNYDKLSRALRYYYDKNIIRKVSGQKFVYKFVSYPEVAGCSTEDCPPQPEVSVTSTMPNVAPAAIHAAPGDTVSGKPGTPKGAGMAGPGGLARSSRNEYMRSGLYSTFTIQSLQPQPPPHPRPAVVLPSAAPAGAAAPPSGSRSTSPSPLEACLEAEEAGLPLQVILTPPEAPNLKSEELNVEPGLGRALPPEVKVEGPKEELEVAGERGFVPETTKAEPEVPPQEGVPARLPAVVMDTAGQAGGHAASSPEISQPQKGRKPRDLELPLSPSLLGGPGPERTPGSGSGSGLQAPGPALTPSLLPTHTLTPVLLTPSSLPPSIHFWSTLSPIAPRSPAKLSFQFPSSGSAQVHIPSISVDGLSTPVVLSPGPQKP
Summary of the method: as §1

ELK3 = target: T10, ELK3 (Homo sapiens, UniProt P41970 1-407)
T10 sequence: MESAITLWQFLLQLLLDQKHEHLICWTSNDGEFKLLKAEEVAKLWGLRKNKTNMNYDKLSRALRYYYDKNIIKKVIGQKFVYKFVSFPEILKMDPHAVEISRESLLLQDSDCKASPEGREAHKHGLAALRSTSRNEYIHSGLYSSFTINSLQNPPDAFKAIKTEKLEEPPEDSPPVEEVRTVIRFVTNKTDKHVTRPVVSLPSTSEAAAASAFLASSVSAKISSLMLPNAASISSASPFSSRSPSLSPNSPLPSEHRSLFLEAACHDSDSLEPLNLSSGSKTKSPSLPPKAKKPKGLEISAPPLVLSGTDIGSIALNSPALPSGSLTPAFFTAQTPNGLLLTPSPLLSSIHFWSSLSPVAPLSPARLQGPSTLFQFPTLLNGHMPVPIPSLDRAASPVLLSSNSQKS
Summary of the method: as §1

FEV = target: T11, FEV (Homo sapiens, UniProt Q99581 1-238)
T11 sequence: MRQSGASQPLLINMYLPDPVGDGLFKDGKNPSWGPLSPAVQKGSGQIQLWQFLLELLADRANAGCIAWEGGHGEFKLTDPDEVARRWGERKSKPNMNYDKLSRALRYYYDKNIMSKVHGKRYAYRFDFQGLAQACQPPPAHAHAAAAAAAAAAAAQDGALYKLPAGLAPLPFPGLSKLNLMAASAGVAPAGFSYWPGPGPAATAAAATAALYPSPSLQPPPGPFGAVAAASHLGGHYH
Summary of the method: as §1

ETS2 = target: T12, ETS2 (Homo sapiens, UniProt P15036 1-469)
T12 sequence: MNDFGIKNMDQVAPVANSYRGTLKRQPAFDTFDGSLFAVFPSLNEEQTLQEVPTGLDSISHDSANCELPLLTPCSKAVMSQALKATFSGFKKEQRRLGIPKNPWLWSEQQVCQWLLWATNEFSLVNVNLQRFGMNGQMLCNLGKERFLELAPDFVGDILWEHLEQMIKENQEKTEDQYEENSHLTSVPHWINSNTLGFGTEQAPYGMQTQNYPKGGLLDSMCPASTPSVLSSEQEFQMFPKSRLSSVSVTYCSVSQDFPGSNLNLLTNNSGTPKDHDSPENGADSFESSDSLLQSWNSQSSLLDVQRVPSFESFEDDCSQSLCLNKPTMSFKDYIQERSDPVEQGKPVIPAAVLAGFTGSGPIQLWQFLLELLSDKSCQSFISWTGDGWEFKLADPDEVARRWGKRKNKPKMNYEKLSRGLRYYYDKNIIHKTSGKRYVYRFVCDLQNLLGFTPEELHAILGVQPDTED
Summary of the method: as §1

Sequence of ETV6 (P41212 whole entry): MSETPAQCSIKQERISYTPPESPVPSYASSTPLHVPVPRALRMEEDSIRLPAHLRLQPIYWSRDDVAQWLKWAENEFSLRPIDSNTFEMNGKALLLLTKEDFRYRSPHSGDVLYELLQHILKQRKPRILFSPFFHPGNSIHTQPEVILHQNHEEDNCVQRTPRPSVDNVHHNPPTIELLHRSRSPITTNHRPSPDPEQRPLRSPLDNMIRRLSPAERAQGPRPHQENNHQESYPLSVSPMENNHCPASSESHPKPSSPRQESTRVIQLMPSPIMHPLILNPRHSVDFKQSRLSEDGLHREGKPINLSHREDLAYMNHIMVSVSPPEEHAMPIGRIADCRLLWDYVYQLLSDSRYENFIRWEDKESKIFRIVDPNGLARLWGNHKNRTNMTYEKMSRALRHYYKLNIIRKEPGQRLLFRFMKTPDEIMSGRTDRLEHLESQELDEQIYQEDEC
Sequence of ELF4 (Q99607 whole entry): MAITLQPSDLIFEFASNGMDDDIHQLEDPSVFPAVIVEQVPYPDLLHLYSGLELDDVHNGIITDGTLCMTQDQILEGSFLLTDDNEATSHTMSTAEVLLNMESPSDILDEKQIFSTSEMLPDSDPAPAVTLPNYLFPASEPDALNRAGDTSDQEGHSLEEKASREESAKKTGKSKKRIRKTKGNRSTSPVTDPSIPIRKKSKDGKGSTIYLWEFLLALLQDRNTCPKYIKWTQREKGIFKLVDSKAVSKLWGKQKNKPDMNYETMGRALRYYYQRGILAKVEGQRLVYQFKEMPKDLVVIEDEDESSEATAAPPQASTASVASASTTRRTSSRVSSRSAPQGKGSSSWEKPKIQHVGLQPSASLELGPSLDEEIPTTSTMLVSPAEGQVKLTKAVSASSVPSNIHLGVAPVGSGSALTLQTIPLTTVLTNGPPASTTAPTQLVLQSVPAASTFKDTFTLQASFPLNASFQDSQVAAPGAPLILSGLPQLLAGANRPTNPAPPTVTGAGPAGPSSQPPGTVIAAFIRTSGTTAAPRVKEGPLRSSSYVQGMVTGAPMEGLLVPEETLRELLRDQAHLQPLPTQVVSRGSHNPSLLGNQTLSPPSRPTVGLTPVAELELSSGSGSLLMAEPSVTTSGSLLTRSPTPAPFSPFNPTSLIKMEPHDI
Sequence of SPIB (Q01892 whole entry): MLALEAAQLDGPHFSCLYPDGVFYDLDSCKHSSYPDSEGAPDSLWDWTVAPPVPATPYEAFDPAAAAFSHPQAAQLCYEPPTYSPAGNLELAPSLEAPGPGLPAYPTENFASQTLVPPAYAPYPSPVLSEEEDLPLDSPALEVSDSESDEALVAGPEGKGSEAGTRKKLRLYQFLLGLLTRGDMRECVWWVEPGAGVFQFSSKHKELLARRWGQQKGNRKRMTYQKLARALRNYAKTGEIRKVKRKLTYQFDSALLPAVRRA
Sequence of ELF1 (P32519 whole entry): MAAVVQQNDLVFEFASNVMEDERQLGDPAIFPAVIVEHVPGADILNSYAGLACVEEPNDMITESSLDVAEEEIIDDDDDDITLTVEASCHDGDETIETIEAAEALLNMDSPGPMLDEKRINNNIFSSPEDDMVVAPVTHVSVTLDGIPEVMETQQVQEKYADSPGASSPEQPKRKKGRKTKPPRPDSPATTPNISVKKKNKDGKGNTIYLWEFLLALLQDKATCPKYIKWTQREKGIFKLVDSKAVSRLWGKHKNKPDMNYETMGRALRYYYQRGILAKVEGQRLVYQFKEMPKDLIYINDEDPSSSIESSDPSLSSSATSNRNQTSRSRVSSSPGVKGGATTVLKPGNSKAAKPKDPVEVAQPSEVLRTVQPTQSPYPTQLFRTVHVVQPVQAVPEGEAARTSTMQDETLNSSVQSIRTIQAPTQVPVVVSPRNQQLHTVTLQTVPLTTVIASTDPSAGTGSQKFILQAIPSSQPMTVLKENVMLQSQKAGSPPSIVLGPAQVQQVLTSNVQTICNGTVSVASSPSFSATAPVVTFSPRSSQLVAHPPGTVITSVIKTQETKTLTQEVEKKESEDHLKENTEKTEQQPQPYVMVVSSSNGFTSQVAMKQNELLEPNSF
Sequence of ETV1 (P50549 whole entry): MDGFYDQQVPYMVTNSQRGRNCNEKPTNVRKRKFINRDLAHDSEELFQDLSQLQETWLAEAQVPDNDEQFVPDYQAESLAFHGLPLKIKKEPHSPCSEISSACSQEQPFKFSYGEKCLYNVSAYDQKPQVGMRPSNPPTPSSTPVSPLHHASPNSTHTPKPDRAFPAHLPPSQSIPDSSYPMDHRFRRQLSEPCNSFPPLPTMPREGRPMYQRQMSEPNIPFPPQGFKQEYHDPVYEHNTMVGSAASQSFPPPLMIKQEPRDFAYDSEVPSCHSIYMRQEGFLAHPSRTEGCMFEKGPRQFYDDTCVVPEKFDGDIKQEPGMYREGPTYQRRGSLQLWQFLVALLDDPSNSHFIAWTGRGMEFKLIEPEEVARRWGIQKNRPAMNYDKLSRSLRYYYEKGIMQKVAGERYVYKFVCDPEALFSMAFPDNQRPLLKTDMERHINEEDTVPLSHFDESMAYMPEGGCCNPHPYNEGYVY
Sequence of ETV5 (P41161 whole entry): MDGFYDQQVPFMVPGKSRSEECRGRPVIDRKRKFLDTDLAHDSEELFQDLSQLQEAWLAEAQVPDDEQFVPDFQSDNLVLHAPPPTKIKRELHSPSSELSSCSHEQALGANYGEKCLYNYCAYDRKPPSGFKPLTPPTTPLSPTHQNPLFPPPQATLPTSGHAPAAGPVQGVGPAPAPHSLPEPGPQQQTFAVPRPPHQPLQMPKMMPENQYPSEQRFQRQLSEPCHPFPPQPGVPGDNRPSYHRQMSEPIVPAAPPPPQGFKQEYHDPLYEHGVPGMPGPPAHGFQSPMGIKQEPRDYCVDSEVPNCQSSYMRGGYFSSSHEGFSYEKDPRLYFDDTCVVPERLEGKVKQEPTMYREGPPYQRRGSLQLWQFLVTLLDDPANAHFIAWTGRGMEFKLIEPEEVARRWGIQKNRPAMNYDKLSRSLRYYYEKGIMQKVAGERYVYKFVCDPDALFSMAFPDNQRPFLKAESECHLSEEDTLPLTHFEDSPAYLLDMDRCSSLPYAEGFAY

CACGGA
binding signal (FLI1): 1.03 fold enrichment (6-mer frequency, TF over GST control)
binding signal (ERG): 1.04 fold enrichment (6-mer frequency, TF over GST control)
binding signal (ELF1): 1.04 fold enrichment (6-mer frequency, TF over GST control)
binding signal (EHF): 1.1 fold enrichment (6-mer frequency, TF over GST control)
binding signal (SPIB): 1.05 fold enrichment (6-mer frequency, TF over GST control)
binding signal (ETV5): 1.05 fold enrichment (6-mer frequency, TF over GST control)
binding signal (SPIC): 1.06 fold enrichment (6-mer frequency, TF over GST control)
binding signal (ELF4): 1.03 fold enrichment (6-mer frequency, TF over GST control)
binding signal (ETV1): 1.06 fold enrichment (6-mer frequency, TF over GST control)
binding signal (ERF): 1.01 fold enrichment (6-mer frequency, TF over GST control)
binding signal (ETV3L): 1.04 fold enrichment (6-mer frequency, TF over GST control)
binding signal (ELF5): 1.29 fold enrichment (6-mer frequency, TF over GST control)
binding signal (ETV3): 1.22 fold enrichment (6-mer frequency, TF over GST control)
binding signal (ETV6): 1.09 fold enrichment (6-mer frequency, TF over GST control)

TAACCG
binding signal (FLI1): 1.06 fold enrichment (6-mer frequency, TF over GST control)
binding signal (ELK1): 1.05 fold enrichment (6-mer frequency, TF over GST control)
binding signal (ERG): 1.06 fold enrichment (6-mer frequency, TF over GST control)
binding signal (ELF1): 1.1 fold enrichment (6-mer frequency, TF over GST control)
binding signal (EHF): 1.06 fold enrichment (6-mer frequency, TF over GST control)
binding signal (SPIB): 1.18 fold enrichment (6-mer frequency, TF over GST control)
binding signal (ELK3): 1.13 fold enrichment (6-mer frequency, TF over GST control)
binding signal (FEV): 1.25 fold enrichment (6-mer frequency, TF over GST control)
binding signal (ETV5): 1.07 fold enrichment (6-mer frequency, TF over GST control)
binding signal (SPIC): 1.08 fold enrichment (6-mer frequency, TF over GST control)
binding signal (ELF4): 1.06 fold enrichment (6-mer frequency, TF over GST control)
binding signal (ETV1): 1.09 fold enrichment (6-mer frequency, TF over GST control)
binding signal (ERF): 1.12 fold enrichment (6-mer frequency, TF over GST control)
binding signal (ETV3L): 1.08 fold enrichment (6-mer frequency, TF over GST control)
binding signal (ETS2): 1.07 fold enrichment (6-mer frequency, TF over GST control)
binding signal (ELF5): 1.05 fold enrichment (6-mer frequency, TF over GST control)
binding signal (ETV3): 1.09 fold enrichment (6-mer frequency, TF over GST control)
binding signal (ETV6): 1.08 fold enrichment (6-mer frequency, TF over GST control)
